Assay results reported in PubChem BioAssay (NCI).
The panel holds about 79,000 compounds, 15% with a hit somewhere; the sample as a whole holds those more often. Active and inactive are the calls of the source. Cut-off read from the data, not from the text of the source: active = growth inhibition above about 70%; inactive = the rest.

Assays:
[1] = NCI Yeast Anticancer Drug Screen. Data for the rad52 strain (AID 147);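 note: 0% = growth of vehicle-treated control cultures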; conditions: S. cerevisiae rad52 mutant growth inhibition, hits give high values
Summary of the method: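 DNA repair-defective yeast; compound exposure; growth scored against vehicle controls.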

[2] = NCI Yeast Anticancer Drug Screen. Data for the wt1 strain (AID 149);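 note: 0% = growth of vehicle-treated wt1 cultures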; conditions: S. cerevisiae wt1 strain (SPY 50644) growth inhibition, hits give high values
Summary of the method: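 Readout: yeast growth inhibition, normalised to vehicle controls, in the wt1 strain exposed to test compounds.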

[3] = NCI Yeast Anticancer Drug Screen. Data for the rad50EPP+ strain (AID 151);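 note: 0% = growth of vehicle-treated control cultures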; conditions: S. cerevisiae rad50 mutant strain, hits give high values
Summary of the method: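 rad50EPP+ yeast treated with test compounds. Readout: growth vs vehicle control.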

[4] = NCI Yeast Anticancer Drug Screen. Data for the mgt1 strain (AID 153); conditions: S. cerevisiae mgt1 mutant growth inhibition, hits give high values
Summary of the method: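 Growth inhibition relative to vehicle controls was scored for the mgt1 yeast strain after compound exposure.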

[5] = NCI Yeast Anticancer Drug Screen. Data for the rad50 strain (AID 155);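 note: 0% = growth of vehicle-only cultures of the same strain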; conditions: S. cerevisiae rad50 strain growth inhibition, hits give high values
Summary of the method: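 Compounds were tested on a yeast strain with an engineered DNA damage repair alteration; the reported value is growth inhibition normalised to vehicle treatment.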

[6] = NCI Yeast Anticancer Drug Screen. Data for the mec2-1 strain (AID 157); conditions: S. cerevisiae mec2-1 strain, hits give high values
Summary of the method: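 Growth inhibition is read against vehicle-treated controls after compound exposure of the mec2-1 yeast strain, which is defective in DNA damage repair or cell cycle control.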

[7] = NCI Yeast Anticancer Drug Screen. Data for the rad14 strain (AID 159);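 note: 0% = growth of vehicle-treated control cultures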; conditions: S. cerevisiae rad14 strain growth inhibition, hits give high values
Summary of the method: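 Compound-treated yeast with a defined DNA-repair lesion; growth inhibition normalised to vehicle-treated cultures.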

[8] = NCI Yeast Anticancer Drug Screen. Data for the sgs1 mgt1 strain (AID 161);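 note: 0% = growth of cultures given vehicle only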; conditions: S. cerevisiae sgs1 mgt1 strain, hits give high values
Summary of the method: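 Yeast cells carrying a defined DNA-repair defect were exposed to test compounds. Growth inhibition was measured relative to vehicle-treated controls.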

[9] = NCI Yeast Anticancer Drug Screen. Data for the cln2 rad14 strain (AID 165);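 note: 0% = growth equal to vehicle treated cultures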; conditions: S. cerevisiae cln2 rad14 strain, hits give high values
Summary of the method: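 Growth inhibition, relative to vehicle-treated controls, is the read-out. The test organism is a yeast strain with defined genetic alterations, cln2 rad14.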

[10] = NCI Yeast Anticancer Drug Screen. Data for the bub3 strain (AID 167); conditions: S. cerevisiae bub3 mutant strain, hits give high values
Summary of the method: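 Growth of a checkpoint-deficient yeast mutant is measured after compound exposure. Values represent inhibition relative to vehicle.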

[11] = NCI Yeast Anticancer Drug Screen. Data for the wt2 strain (AID 169);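 note: 0% = growth of vehicle-treated yeast cultures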; conditions: S. cerevisiae wt2 strain growth inhibition, hits give high values
Summary of the method: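 Compound exposure of yeast; growth compared with vehicle controls; inhibition reported.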

[12] = NCI Yeast Anticancer Drug Screen. Data for the mlh1 strain (AID 171);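 note: 0% = growth of vehicle-treated control cultures of the same strain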; conditions: S. cerevisiae mlh1 strain growth inhibition, hits give high values
Summary of the method: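 Compounds are applied to a genetically altered yeast strain, and its growth is compared with that of vehicle-treated cultures to give percent inhibition.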

[13] = NCI Yeast Anticancer Drug Screen. Data for the sgs1 strain (AID 173);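 note: 0% = growth of vehicle-only control cultures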; conditions: S. cerevisiae sgs1 mutant, hits give high values
Summary of the method: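 Compounds applied to genetically altered yeast; growth compared with vehicle-treated cultures to give % inhibition.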

[14] = NCI Yeast Anticancer Drug Screen. Data for the mlh1 rad18 strain (AID 175); conditions: S. cerevisiae mlh1 rad18 strain growth inhibition, hits give high values
Summary of the method: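 Cells of a genetically altered yeast strain, deficient in DNA damage repair, were treated with compound. Their growth was then compared with that of vehicle-treated cultures to give inhibition.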

[15] = NCI Yeast Anticancer Drug Screen. Data for the rad18 strain (AID 177); conditions: S. cerevisiae rad18 mutant growth inhibition, hits give high values
Summary of the method: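 Compounds are applied to a repair-deficient yeast strain, and growth is compared with that of vehicle-treated cultures to give percent inhibition.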

[16] = NCI Yeast Anticancer Drug Screen. Data for the CLN2oe strain (AID 163);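 note: 0% = growth of vehicle-only control cultures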; conditions: S. cerevisiae CLN2oe strain, hits give high values
Summary of the method: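 Compound-treated yeast; growth vs vehicle ctrl = % inhibition. Genetically altered strain (cell-cycle control).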

[17] = at 5.0 µM (retest, dose inferred, filed as 0.5)
[18] = at 50.0 µM (retest, dose inferred, filed as 5.0)

Measured: growth inhibition

COC(=O)C(Cl)(Cl)N=Nc1c(Cl)cc(Cl)c(C)c1Cl
active: [1]; at 3.7 µM 83% | [1]; at 11.0 µM 97% | [1]; at 33.0 µM 98% | [1]; at 100.0 µM 97% | [2]; at 11.0 µM 99% | [2]; at 33.0 µM 99% | [2]; at 100.0 µM 99% | [3]; at 3.7 µM 83% | [3]; at 11.0 µM 99% | [3]; at 33.0 µM 99% | [3]; at 100.0 µM 99% | [4]; at 11.0 µM 96% | [4]; at 33.0 µM 98% | [4]; at 100.0 µM 99% | [5]; at 11.0 µM 96% | [5]; at 33.0 µM 92% | [5]; [18] 99% | [5]; at 50.0 µM 92.5% | [5]; at 100.0 µM 96% | [6]; at 11.0 µM 97% | [6]; at 33.0 µM 98% | [6]; [18] 99% | [6]; at 50.0 µM 91.3% | [6]; at 100.0 µM 98% | [7]; at 11.0 µM 80% | [7]; at 33.0 µM 99% | [7]; at 100.0 µM 98% | [8]; at 50.0 µM 91.9% | [9]; at 50.0 µM 88.2% | [10]; at 11.0 µM 92% | [10]; at 33.0 µM 98% | [10]; at 50.0 µM 93.2% | [10]; at 100.0 µM 98% | [11]; at 3.7 µM 89% | [11]; at 11.0 µM 99% | [11]; at 33.0 µM 99% | [11]; at 100.0 µM 99% | [12]; at 11.0 µM 96% | [12]; at 33.0 µM 100% | [12]; at 100.0 µM 100% | [13]; at 3.7 µM 88% | [13]; at 11.0 µM 87% | [13]; at 33.0 µM 99% | [13]; at 100.0 µM 100% | [14]; [18] 99% | [14]; at 50.0 µM 93.2% | [15]; at 3.7 µM 87% | [15]; at 11.0 µM 96% | [15]; at 33.0 µM 98% | [15]; at 100.0 µM 99%
inactive: [1]; at 1.2 µM -14% | [2]; at 1.2 µM -12% | [2]; at 3.7 µM 52% | [3]; at 1.2 µM 12% | [4]; at 1.2 µM -50% | [4]; at 3.7 µM 20% | [5]; at 1.2 µM -34% | [5]; at 3.7 µM 46% | [5]; [17] 49% | [6]; at 1.2 µM -40% | [6]; at 3.7 µM 68% | [6]; [17] 54% | [7]; at 1.2 µM -51% | [7]; at 3.7 µM 59% | [8]; [17] 14% | [8]; [18] 69% | [9]; [17] 2% | [9]; [18] -66% | [10]; at 1.2 µM -32% | [10]; at 3.7 µM 11% | [10]; [17] 5% | [10]; [18] -28% | [11]; at 1.2 µM -3% | [12]; at 1.2 µM -34% | [12]; at 3.7 µM 6% | [13]; at 1.2 µM 10% | [14]; [17] 59% | [15]; at 1.2 µM 28%

COc1ccc2nc3cccc([N+](=O)[O-])c3c(NCCNCCN(C)C)c2c1
active: [5]; [18] 97% | [5]; at 50.0 µM 74.7% | [6]; [18] 97% | [6]; at 50.0 µM 73% | [8]; [17] 72% | [8]; [18] 93% | [9]; [18] 99% | [9]; at 50.0 µM 77.7% | [14]; [18] 96%
inactive: [1]; at 1.2 µM -4% | [1]; at 3.7 µM -3% | [1]; at 11.0 µM -6% | [1]; at 33.0 µM -4% | [1]; at 100.0 µM 2% | [2]; at 1.2 µM -3% | [2]; at 3.7 µM -2% | [2]; at 11.0 µM -2% | [2]; at 33.0 µM -1% | [2]; at 100.0 µM 3% | [3]; at 1.2 µM -4% | [3]; at 3.7 µM 0% | [3]; at 11.0 µM 0% | [3]; at 33.0 µM -4% | [3]; at 100.0 µM 3% | [4]; at 1.2 µM 0% | [4]; at 3.7 µM -3% | [4]; at 11.0 µM 20% | [4]; at 33.0 µM -3% | [4]; at 100.0 µM 5% | [5]; at 1.2 µM -4% | [5]; at 3.7 µM -5% | [5]; [17] 29% | [5]; at 11.0 µM -12% | [5]; at 33.0 µM -4% | [5]; at 100.0 µM 1% | [6]; at 1.2 µM 2% | [6]; at 3.7 µM -1% | [6]; [17] 5% | [6]; at 11.0 µM 2% | [6]; at 33.0 µM -1% | [6]; at 100.0 µM 8% | [8]; at 50.0 µM 68.2% | [16]; at 1.2 µM -1% | [16]; at 3.7 µM -2% | [16]; at 11.0 µM -11% | [16]; at 33.0 µM 3% | [16]; at 100.0 µM 12% | [9]; [17] 32% | [10]; at 1.2 µM -5% | [10]; at 3.7 µM 4% | [10]; [17] -33% | [10]; at 11.0 µM 3% | [10]; at 33.0 µM -5% | [10]; [18] 50% | [10]; at 50.0 µM -5.3% | [10]; at 100.0 µM -5% | [11]; at 1.2 µM -2% | [11]; at 3.7 µM -4% | [11]; at 11.0 µM -3% | [11]; at 33.0 µM -3% | [11]; at 100.0 µM 1% | [12]; at 1.2 µM -4% | [12]; at 3.7 µM -4% | [12]; at 11.0 µM -1% | [12]; at 33.0 µM -3% | [12]; at 100.0 µM 3% | [13]; at 1.2 µM -1% | [13]; at 3.7 µM -1% | [13]; at 11.0 µM 0% | [13]; at 33.0 µM -1% | [13]; at 100.0 µM 2% | [14]; [17] 55% | [14]; at 50.0 µM 66.5% | [15]; at 1.2 µM -5% | [15]; at 3.7 µM -3% | [15]; at 11.0 µM -4% | [15]; at 33.0 µM 3% | [15]; at 100.0 µM 6%
